About 83,000 compounds went through this panel and 20% of them were active in at least one assay; those are over-represented in the sample as a whole.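 The endpoint reported here, percent growth, reads 100 for growth as untreated, 0 for no net growth and -100 for all cells dead.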 Active and inactive are the calls of the source. Rule for the calls: active = growth percent below 10; inactive = the rest.
The compounds below were run on HL-60(TB) leukemia (assay: NCI-60 one-dose screen, 48 h (100 = growth as untreated, 0 = no growth, -100 = all killed)). Settings: 10 µM unless noted.

SMILES | growth
COc1cc2nc(Nc3cccc(F)c3)nc(Nc3cc(C)[nH]n3)c2cc1OC | -54% [20 µM] (active)
COc1cc(-c2nccc3[nH]c(-c4ccc5cc[nH]c5c4)nc23)cc(OC)c1OC | -48.7% (active)
CCC1(/C=N/NC(N)=S)NC(=O)NC1=O (stereo not given) | 111% (inactive)
CCOc1cc2ncc(C#N)c(Nc3ccc(OCc4cccc(F)c4)c(Cl)c3)c2cc1NC(=O)CCCCC1CCSS1 (stereo not given) | 108% (inactive)
Brc1ccc(-c2[nH]ncc2-c2c[nH]c3ccccc23)cc1 | 80.7% (inactive)
CCOC(=O)C(c1ccccc1)N1C(=O)c2ccccc2C1=O (stereo not given) | 115% (inactive)
COc1cc(C=C2C(=O)NC(=S)NC2=O)cc(CN2CCCC2)c1O | 108% (inactive)
CC(=O)O[C@H]1Cc2c([nH]c3ccccc23)[C@@H](c2ccc(Cl)cc2)N1C(=O)CCNC(C)(C)C | 16.6% (inactive)
O=C(O)CCNS(=O)(=O)c1ccc(-c2ccccc2)cc1 | 188% (inactive)
c1ccc(-c2c(-c3ccccc3)[n+](Cc3ccc4ccccc4c3)cn2Cc2ccc3ccccc3c2)cc1 | -67.1% (active)
CSc1nc(N)c2c(n1)NC(c1ccccc1)C1CCc3ccccc3C1=N2 (stereo not given) | 26.4% (inactive)
CC/C=C1/C(=O)C=C[C@@H]1C/C=C\CCCC(=O)O | 52.1% (inactive)
COc1cc(OC)c2c(=O)c(O)c(-c3ccccc3)oc2c1 | 53.4% (inactive)
CC1(O)CCC2CC3OC3(C)CCC3OC3(C)CCC1C2(C)C (stereo not given) | 120% (inactive)
O=C(NCCOCCOCCOCCNC(=O)c1cc2c(o1)C(=O)c1ccccc1C2=O)NC12CC3CC(CC(C3)C1)C2 | 1.17% (active)
CCN(CC)CC(C)Nc1ccc(C)c2sc3ccccc3c(=O)c12 (stereo not given) | 50.8% (inactive)
NNC(=O)C1CC2c3ccccc3C1c1ccccc12 (stereo not given) | 113% (inactive)
CS(=O)c1cccc(-c2ccc3nc(N)n(-c4ccc(C(F)(F)F)cc4)c(=O)c3c2)c1 (stereo not given) | 100% (inactive)
CC(C)[C@@]12C[C@@H](OC(=O)[C@H]3CO3)[C@@](C)(O1)[C@@H]1CC[C@@H](C)[C@H]1[C@@H]2OC(=O)/C=C/c1ccccc1 | 67% (inactive)
COc1ccc2c(c1)OC(N)=C(C#N)C2c1cc(OC)c(OC)c(OC)c1 (stereo not given) | -30.4% (active)

SMILES | growth
O=C1/C(=C/c2ccccc2O)CC/C1=C\c1ccccc1O | 11.9% (inactive)
Cc1ccc(-c2nc(N3CCN(CC(=O)Nc4ccc(Cl)c(C(F)(F)F)c4)CC3)c3ccccc3n2)cc1 | 97.6% (inactive)
COc1cccc(-c2[nH]c(=S)ncc2C(=O)c2ccccc2)c1 | 78.2% (inactive)
O=c1[nH]nnc2c1ncn2C1OC(CO)C(O)C1O (stereo not given) | 25.2% (inactive)
Cc1ccc(-c2nc3ccccc3c(=O)n2/N=C/c2cccc3ccccc23)cc1 | 85.1% (inactive)
O=C1Nc2c(ccc(Cl)c2Cl)/C1=C\c1cc(C(F)(F)F)cc(C(F)(F)F)c1 | -29.3% (active)
O=C(NCc1cccc(CNC(=O)Nc2nc3ccccc3[nH]2)c1)Nc1nc2ccccc2[nH]1 | 10.1% (inactive)
CCOC(=O)c1cc(/C(=N\O)c2cc(OC)c(OC)c(OC)c2)n2cc(C)cc(C)c12 | 9.42% (active)
Cc1cc(C)n(-c2nnc3n2N=C(c2ccc(-c4ccccc4)cc2)CS3)n1 | 7.07% (active)
CC(C)(O)c1cccc(F)c1 | 70.7% (inactive)
C=C(C)[C@@H]1CC[C@]2(C(=O)OC)CC[C@]3(C)[C@H](CC[C@@H]4[C@@](C)(CC/C(N)=N/O)[C@H](C(=C)C)CC[C@]43C)[C@@H]12 | 92.2% (inactive)
CCOC(=O)COc1c(C)cc(SSc2cc(C)c(OCC(=O)OCC)c(C)c2)cc1C | 88.5% (inactive)
CS(=O)(=O)c1ccc(NC(=O)c2ccccc2)nc1 | 67.5% (inactive)
C=C1C(=O)O[C@H]2[C@H]1CC/C(COC(=O)NCc1cccc(OC)c1)=C\CC[C@@]1(C)O[C@@H]21 | -38.6% (active)
CCCOc1ccc2nc(NC(=O)OC)[nH]c2c1 | 3.05% (active)
CC(=O)OC[C@H]1O[C@@H](n2c(=O)cc(N)[nH]c2=O)C(OC(C)=O)[C@@H]1OC(C)=O (stereo not given in full) | 107% (inactive)
COc1cc(NS(C)(=O)=O)ccc1Nc1c2ccc(Cl)cc2nc2c(OC)cccc12 | -30.1% (active)
Cc1ccc(NC(=O)c2nc(S(C)=O)oc2-c2ccc(F)cc2)cc1Nc1nccc(-c2cccnc2)n1 (stereo not given) | 47.3% (inactive)
C#CCNC(=S)N/N=C(\C)c1ccccn1 | -18.6% (active)
Nc1ccc(-c2ccc(N)c(S(=O)(=O)O)c2)cc1S(=O)(=O)O | 91.4% (inactive)

— PubChem BioAssay (NCI)
